The results in this text go back to the supplement of paper PMC6555819.

This experiment deals with VDR:RXRa (NR concentration 270 nM, RXRa partner concentration 90 nM). The experiment is described as follows: PBM binding z-score (relative to random genomic background probes); higher = stronger binding; sequences stand for … in GC…GCGATTGACAGCGTAGAATGAAGG
On the procedure: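 Protein-binding microarray (Agilent 4x180K custom design, double-stranded 60-nt probes: 5' GC cap, 34-nt variable region, 24-nt constant primer region; full probe sequence given). Purified or IVT nuclear receptor:RXRα heterodimers (3:1 NR:RXRα, mostly 270:90 nM) or homodimers were incubated for 1 h in PBS with 2% milk and no ligand, then detected with Alexa488 antibodies. Fluorescence from o1-orientation probes (~5 replicates averaged) was converted to z-scores against 500 random hg19 background probes. Variable regions are seed direct-repeat (DR0–DR5) sites, all their single-nucleotide variants and half-site ablations.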
For the sequence CATACTGGGTCAGCTAGGCCAGAGTAGGGACGGC, the PBM binding z-score amounted to 1.19. Regarding CCTAGCAGGCCGGGGTCACTCAAGCATTTCGCTT, the PBM binding z-score was found to be 4.94. As to CCTACTGGTCCATCAGGTCATTGATATCAACGTT, the PBM binding z-score is 2.46. TTACCAAGGTGAGCTGATGTCGTTGATCCAACTC yielded a PBM binding z-score of -0.0183. As to TAACCAAGGTGAGCTGAGGTCGTTGATCCAACTC, the PBM binding z-score stood at 4.26. For the sequence GGAACGCGGGCAAAGTTGATAGCATCTGTCGACG, the PBM binding z-score is -0.564. CCGACTGGCGCAGAAAGGTTACCATACCATCCGG gave a PBM binding z-score of 0.29.

With GCTGCTAGGTCAACCGATGGTCAGCTAAAGCTCG, the PBM binding z-score amounted to 1.54. Under GCTAGCAGGCCATTTGGGTCACTCAGTGACGGGC stands 0.711. Under TGAACGAGGTTATAAGATCAGGGAACGTTGCAAA stands 0.923. CGAACTAGGTCAAGGACAGTGATTCTCCGCACGC registered a PBM binding z-score of 1.48.

CTTACTGGGCCACGAAAGGTCATTGATTCAGTGA gave a PBM binding z-score of 4.64.

In the case of ACAGACAGGTGAGTGAAGATAACTCAGCTGGACG, the PBM binding z-score was -0.413. TCATATAGGTAATACATGTGAAAGTCGGCATCTA showed a PBM binding z-score of 1.07. Under ATCTCTAGGTAACCGAGTTCAGTGAATGCCGAAC stands 5.27. The sequence CAAGACAGGTGAGAAGGTAACTCAGCCTCGATTA gave a PBM binding z-score of -0.155.

GCTATTAGTTGAAGGGGCAACCGAATGATTCTCG had a PBM binding z-score of -0.246. The figure for AATACAGGGTCACTAGGCCAGCGTAGGTACGAAT is 4.16; for GCAGACAGGTGAAACGCAGGTAAATCAGGGTGGC it is -0.374; for GCTTGTAGATCAAGGTTAAGAAAGACTAAGCTAA it is 0.156. The figure for GATACAGGTTCAAGGCCAGAGTACGCGTATTGAT is 3.41; for GAGACTGGGGCATCAGCAGGTTACCATAACTTAA it is 0.317.

TTACAAAGGTGAAGGTCGTTGATCCCTCTGTAGA returned a PBM binding z-score of 2.19.

GTACCGAGGTGAATAGGTCGTTGATGAGTAGGCG yielded a PBM binding z-score of 1.14.

Sequence GCTTGTAGATCAAGTTTAAGAAAGACTAAGCTAA showed a PBM binding z-score of -0.096.

ATCGAAAGGTCGACGAGGCGAGTATACACCGTTT came in with a PBM binding z-score of 3.79. Turning to TCTAGGAGGCCAGAGGGTCACTCAAGAGGTACGG, the PBM binding z-score amounted to 1.68. For the sequence CCTGTTAGTTGACCATAAGGGCAACCGAAGCTCG, the PBM binding z-score was 0.474. CCGAGTAGGGTATGGGGCATTCAGGCAACGGTGA: the PBM binding z-score was -0.217. As to TCTATTTGGTCACGGAGGTCACACACGACGGGTA, the PBM binding z-score was found to be 5.87. The figure for GCTTACGGGTCAAAGGTTATAGAATGAATAGAAT is 5.63.

CGTCCAAGGTCAGAGAGGTTAGTGAATGCCGAGT yielded a PBM binding z-score of 5.8. The sequence CAAACTAGGTCACGAAAGGTCAAAGGCGAATGAC had a PBM binding z-score of 6.79. On to TCATATAGGTAATACAGGTGAAAGTAGGCATCTA, for which the PBM binding z-score was determined as 1.41.

On to ATCGAAAGGTCGAGGGGAGTATAGAGAAAGGGAA, for which the PBM binding z-score came to 2.67. Under TCATATAGGTAAAGGTGAAAGTGGAACGATATGA stands 1.05; under ATACCGAGGTGATCGTGAGGTCGTTGATACTAAC, 3.69. As for CGAACTAGGTCAAGGACAGTGACTCTCCGCACGC, the PBM binding z-score was 1.19. For the sequence ATCTCTAGGTAAAGTTCAGTGAGAGATCGATAGA, the PBM binding z-score stood at 1.64. Under GCTGCTAGGTCAAATGATGGTCAGCTAAAGCTCG stands 1.96.
